L3MBTL1 inh: L3MBTL1 (human) inhibition; Q9Y468; AID 485360; Potency, µM (top dose mostly 57.1 µM), without a hit: at the top dose activity, negative = inhibition, most hits filed as inhibitors; AlphaScreen L3MBTL1–H3K9me1 peptide binding; hit rate 0.66% among 230,000; note: nearly all actives have a fitted effect of over 60% in size
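Displacement of a biotinylated histone H3(1-15) peptide monomethylated at Lys9 (75 nM) from L3MBTL1 (50 nM) was measured by AlphaScreen after a 30 min room-temperature compound incubation; cefsulodin titration served as intraplate control.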
RECQ1 inh-1: RECQ1 (human) helicase inhibition; Potency, µM (series often up to 57.3 µM), inactives show top-dose activity, negative = inhibition, actives largely listed as inhibitors; AID 2549; RECQ1 DNA unwinding, red fluorescence kinetic read; hit rate 0.54% among 240,000;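 note: plate controls were vehicle for no effect and no enzyme for full effect; nearly all actives have a fitted effect of over 30% in size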
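RECQ1T1 50 nM; forked duplex (20 bp + 30-nt ss tails) 200 nM, ATP 2 mM final; pH 8.0, 2 mM MgCl2, 2.5 ug/ml poly(dI-dC); 15 min compound preincubation; discontinuous kinetic read over 2 h at RT.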
WRN inhibitor: inhibitors of human WRN helicase; Q14191; WRN helicase unwinding, fluorescent forked duplex, kinetic; Potency, µM (highest dose often 114 µM), inactives show at the highest dose activity change, negative = inhibition, most hits filed as inhibitors; hit rate 0.46% among 360,000; note: nearly all actives have a fitted effect of over 55% in size
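Enzyme (20 nM final) and test compound sit together 15 min at room temperature before substrate addition. Substrate is a single-forked duplex oligonucleotide (100 nM) labelled with fluorophore and quencher, with 2 mM ATP; helicase unwinding raises red fluorescence, read kinetically.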
BLM inh: Bloom syndrome helicase (human) inhibition; P54132; recombinant BLM DNA unwinding, fluorescence dequenching; Potency, µM (highest dose often 56.1 µM), for inactives: top-dose activity change, negative = inhibition, usual class: inhibitors; hit rate 0.2% among 350,000; AID 2528;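 note: plate controls were vehicle for no effect and no enzyme for full effect; nearly all actives have a fitted effect of over 35% in size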
APEX1 inh: blocks human APE1 abasic DNA cleavage; AID 2517; recombinant APE1, TAMRA/BHQ-2 abasic DNA cleavage fluorescence; P27695; hit rate 0.35% among 350,000; Potency, µM (doses to about 65.8 µM), for inactives: at the highest dose activity change, negative = inhibition, actives largely listed as inhibitors;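 note: plate controls were vehicle for no effect and reference inhibitor for full effect; nearly all actives have a fitted effect of over 55% in size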
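Step 1: APE1 (0.75 nM) with compound, 15 min RT. Step 2: add 50 nM fluorophore/quencher THF duplex. Step 3: three fluorescence reads 60 s apart (525/598 nm); read 3 minus read 1 = reaction progress.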
RECQ1 inh conf: confirmation of human RECQ1 helicase inhibitors. hit rate 28% among 610. AID 2708. Potency, µM (titrated, usually from 229 µM), for inactives: at the highest dose activity change, negative = inhibition, most hits filed as inhibitors. RECQ1 helicase DNA unwinding, fluorescence. shares compounds with RECQ1 inh-1; note: nearly all actives have a fitted effect of over 45% in size
ADP FP counter: counter-screen for RECQ1 inhibitors: ADP displacement | shares compounds with RECQ1 inh-1 | ADP fluorescence polarization displacement counterscreen | Potency, µM (doses to about 228 µM), without a hit: top-dose activity change, negative = inhibition, usual class: inhibitors | hit rate 27% among 530; note: nearly all actives have a fitted effect of over 45% in size
RECQ1 inh-2: confirmation of human RECQ1 helicase inhibitors | shares compounds with RECQ1 inh-1 | recombinant RECQ1 DNA unwinding, red fluorescence | Potency, µM (doses to about 119 µM), for inactives: at the highest dose activity, negative = inhibition, actives largely listed as inhibitors | hit rate 15% among 1,100; note: nearly all actives have a fitted effect of over 50% in size
* hit, by the source's call; i = inactive; ? = inconclusive; nt = no result given; [ ] = another dose, or the depositor's remark. Most compounds without a hit are left out; they make up all but 0.92% or so of the library. Calls come from the whole dose curve; as a rule, active = well fitted curve in the direction sought with a large enough effect; inconclusive = small, poorly fitted or top-dose-only effect, or another doubt; inactive = no such curve, though single readings can be large; an effect the other way counts as inactive or inconclusive. Unless noted, % is set by controls: 0 for no effect and ±100 for the full control effect; potency is the fitted concentration of half-maximal effect.

SMILES	L3MBTL1 inh	RECQ1 inh-1	WRN inhibitor	BLM inh	APEX1 inh	RECQ1 inh-2	others
CCOC(=O)C1=C(c2ccccc2)N=c2s/c(=C\c3ccc(O)cc3)c(=O)n2C1c1cccs1 (stereo unspecified)	-2%	?	?	-12%	0%	16µM*
CCN[C@@H]1C[C@H](N)[C@@H](OC2OC(CN)=CCC2N)[C@H](O)[C@H]1O[C@H]1OC[C@](C)(O)[C@H](NC)[C@H]1O (stereo partly specified)	nt	nt	nt	nt	1%[21 µM]	nt
C=CCn1c(=O)/c(=C/c2ccc(C)o2)s/c1=C(/C#N)C(=O)c1ccccc1	?	32µM*	-3%	-16%	-3%	?
C=CCn1c(=O)c(C#N)cc2c(=O)n3ccccc3nc21	-7%	?	-18%	-9%	10%	-16%
CCn1c(=O)c(=O)[nH]c2cc(C(=O)N3CCN(c4ccccc4F)CC3)ccc21	0%	25µM*	-18%	-3%	0%	79µM*
COc1cccc(C=Cc2nccc3ccccc23)c1OC	nt	nt	-3%	nt	nt	nt
O=C1C=C(N(CCO)Cc2ccccc2)c2ccccc2C1=O	?	?	-5%	?	-1%	?
Cc1cc2ccccc2n1CCNC(=O)c1ccc(S(=O)(=O)N2CCCCC2)cc1	-8%	28µM*	-14%	-29%	?	79µM*
NC[C@H]1O[C@H](O[C@H]2[C@H](O)[C@@H](O[C@H]3O[C@H](CO)[C@@H](O)[C@H](N)[C@H]3O)[C@H](N)C[C@@H]2N)[C@H](O)[C@@H](O)[C@@H]1O	nt	nt	nt	nt	-2%[21 µM]	nt
NCC(=O)N[C@@H](CCCN=C(N)N)C(=O)NCC(=O)N[C@@H](CC(=O)O)C(=O)N[C@@H](CO)C(=O)O	nt	9%	nt	-1%	0%	nt
CCn1c(CSc2nnc(-c3ccncc3)n2C)nc2cc(C(=O)O)ccc21	nt	14µM*	71µM*	-6%	-10%	79µM*	RECQ1 inh conf=40µM*;ADP FP counter=7.1µM*
COCCCNC(=O)/C=C/c1ccc(Cl)cc1Cl	10%	-13%	1%	3%	2%	nt
O=C(Nc1ccc2nc(SCC(=O)N3CCCC3)sc2c1)c1ccc(Br)cc1	nt	nt	nt	-11%	nt	nt
CC/C=C\C/C=C\C/C=C\C/C=C\C/C=C\C/C=C\CCC(=O)NCC(=O)O	nt	-8%	nt	-10%	-1%	nt
Cc1cc(C(=O)CSc2nnc(-c3ccccc3)n2-c2ccccc2)c(C)n1-c1ncn[nH]1	-5%	35µM*	?	-11%	1%	?
Cc1ccccc1C(=O)Nc1sc2c(c1C(=O)N1CCC(C)CC1)CCC(C)C2 (stereo unspecified)	nt	nt	nt	-4%	nt	nt
CCCCCCCCCCCCCCCCOC[C@H](COP(=O)([O-])OCC[N+](C)(C)C)OC(=O)CCCCCCCC(=O)O	nt	?	nt	3%	?	nt
C/C=C(/C)C(=O)O[C@H]1C[C@@]2(C)O[C@H]2[C@@H](OC(C)=O)C2(C)CC[C@@](O)(C(C)C)C12 (stereo partly specified)	nt	6%	nt	-4%	-5%	nt
CN(C(=O)CSc1n[nH]c(=O)[nH]c1=O)c1ccccc1	-3%	nt	-2%	nt	16%	nt
O=C(/C=C/c1ccco1)c1ccc(O)cc1	nt	i	nt	1%	?	nt
COc1cccc(C(C(=O)NCc2ccco2)N(C(=O)Cn2nnc3ccccc32)C2CC2)c1OC (stereo unspecified)	-5%	?	-1%[57.1 µM]	-1%	0%	-11%
CC(=Cc1ccccc1)C=C1SC(=S)N(CCCC(=O)Nc2ccc(C(=O)O)cc2)C1=O	nt	nt	-13%[57.1 µM]	nt	nt	nt
COC(=O)c1ccc(CSc2nc3c([nH]c4ccccc43)c(=O)n2-c2ccc(F)cc2)o1	nt	nt	nt	-4%	nt	nt

Assay outcomes: PubChem, National Center for Advancing Translational Sciences (NCATS)
